Data as given in PubChem BioAssay (NCATS).
Results filed as inconclusive are left out. Activity calls are given as the source filed them. The call rests on the fitted dose curve; in most records, active means well fitted cell-killing curve with a large enough effect; inconclusive means small, poorly fitted or top-dose-only effect; inactive means flat fitted curve, though single readings scatter.

test: Cell Viability - Renal Proximal Tubule (AID 545); settings: renal proximal tubule cells viability; series mostly up to 91.7 µM; further: nearly all actives have a fitted effect of over 40% in size
Description: NIH Chemical Genomics Center [NCGC]
NIH Molecular Libraries Screening Centers Network [MLSCN]
National Institutes of Environmental Health Sciences [NIEHS]
National Toxicology Program [NTP]
We have developed a 1536-well cell-based assay for quantitative high throughput screening (qHTS) against a number of cell lines to determine in vitro cytotoxicity of small molecules. This particular assay uses the renal proximal tubule cells which are derived from normal kidney cells freshly isolated from rat.
NCGC Assay Protocol Summary:
The CellTiter-Glo luminescent cell viability assay (Promega) is a homogeneous method to measure the number of viable cells in culture. The end point readout of this assay is based on quantitation of intracellular ATP, an indicator of metabolic activity, using the luciferase reaction. Luciferase catalyzes the oxidation of beetle Luciferin to oxyluciferin and light in the presence of ATP. The luminescent signal is proportional to amount of ATP present.
Using the CellTiter-Glo luminescent cell viability assay, the amount of cellular ATP was measured in the renal proximal tubule cells with complete culture medium following compound treatment for 40 hours. The assay was performed in opaque white Kalypsys 1536-well plates. In the screen, tamoxifen and doxorubicin were used as positive controls. Library compounds were measured for their ability to cause acute toxicity in the cell line, as reflected by a decrease in intracellular ATP levels, in a concentration-dependent manner. […] AC50 values were determined from concentration-response data modeled with the standard Hill equation.
qHTS protocol for CellTiter Glo renal proximal tubule cell assay
[Step] [Parameter] [Value] [Description]
1. Reagent; 5 uL; 1000 renal proximal tubule cells/well
2. Time; 5 hr; 37 °C incubation
4. Controls; 23 nL; Tamoxifen 0.34 uM to 100 uM & Doxorubicin 0.02 nM to 100 uM
5. Time; 40 hr; 37 °C incubation
6. Reagent; 5 uL; CellTiter Glo reagent
7. Time; 20 min; Room Temperature
8. Detection; Luminescence; Viewlux plate reader
Keywords: cell viability, cytotoxicity, renal proximal tubule cells, luminescence, NTPHTS, NTPHTS_NCGC, NIEHS, EPA, DSSTox, MLSMR, MLSCN, NIH Roadmap, qHTS, NCGC

Compound | outcome
CC(C)NC(C)C | inactive
O=P1(N(CCCl)CCCl)NCCCO1 (stereo not drawn) | inactive
O=C(O)CCCc1ccc(N(CCCl)CCCl)cc1 | inactive
COP(=S)(OC)Oc1ccc(SC)c(C)c1 | inactive
CCC(C)(C)c1ccc(O)cc1 | inactive
CCOC(=O)CC(SP(=S)(OC)OC)C(=O)OCC (stereo not drawn) | inactive
C[C@]1(O)CC[C@H]2[C@@H]3CCC4=CC(=O)CC[C@]4(C)[C@@]3(F)[C@@H](O)C[C@@]21C | inactive
CCCC(C)(COC(N)=O)COC(N)=O | inactive
NCCc1ccc(O)cc1 | inactive
Nc1ccccc1 | inactive
CN1C[C@H](C(=O)N[C@]2(C)O[C@@]3(O)[C@@H]4CCCN4C(=O)[C@H](Cc4ccccc4)N3C2=O)C=C2c3cccc4[nH]cc(c34)C[C@H]21 | inactive
COC(=O)C(c1ccccc1)C1CCCCN1 (stereo not drawn) | inactive
Oc1ccc(Cl)cc1 | inactive
Nc1ccccc1C(=O)O | inactive
Clc1ccc(C(c2ccc(Cl)cc2)C(Cl)(Cl)Cl)cc1 | inactive
C[C@]12CCC(=O)C=C1CC[C@@H]1[C@@H]2CC[C@]2(C)C(=O)CC[C@@H]12 | inactive
CC(C)c1cccc(C(C)C)c1O | inactive
COc1cc(OC)c(OC)cc1C=O | inactive
